From the supplement of paper PMC3334620
Over roughly 33,000 sequences, “E-score (-0.5 to 0.5)” has its median near -0.053; the highest 2% begin near 0.37. The entries come from a sample that favours the highest values as a whole.

molecular target: Hap1 (UniProt P0CE41); test: PBM E-score (8-mer binding enrichment) (E-score (-0.5 to 0.5)); higher = stronger / more preferred TF binding; settings: protein concentration: 200 nM; construct: GST-DNA-binding domain
Procedure: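 Universal 'all 10-mer' protein binding microarrays (Agilent AMADID 015681) probed with GST-tagged S. cerevisiae TFs (full-length or DBD) made by in vitro transcription/translation (PURExpress), about 100-200 nM. Bound TF was detected with fluorescent anti-GST. Each ungapped 8-mer (which stands for itself and its reverse complement) is scored by the PBM enrichment score (E-score), a modified Wilcoxon-Mann-Whitney statistic from -0.5 to +0.5, computed with the Universal PBM Analysis Suite. Scale: above 0.35 generally sequence-specific binding.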

Sequence of UniProt P0CE41 (P0CE41 whole entry, the tested form may be a part): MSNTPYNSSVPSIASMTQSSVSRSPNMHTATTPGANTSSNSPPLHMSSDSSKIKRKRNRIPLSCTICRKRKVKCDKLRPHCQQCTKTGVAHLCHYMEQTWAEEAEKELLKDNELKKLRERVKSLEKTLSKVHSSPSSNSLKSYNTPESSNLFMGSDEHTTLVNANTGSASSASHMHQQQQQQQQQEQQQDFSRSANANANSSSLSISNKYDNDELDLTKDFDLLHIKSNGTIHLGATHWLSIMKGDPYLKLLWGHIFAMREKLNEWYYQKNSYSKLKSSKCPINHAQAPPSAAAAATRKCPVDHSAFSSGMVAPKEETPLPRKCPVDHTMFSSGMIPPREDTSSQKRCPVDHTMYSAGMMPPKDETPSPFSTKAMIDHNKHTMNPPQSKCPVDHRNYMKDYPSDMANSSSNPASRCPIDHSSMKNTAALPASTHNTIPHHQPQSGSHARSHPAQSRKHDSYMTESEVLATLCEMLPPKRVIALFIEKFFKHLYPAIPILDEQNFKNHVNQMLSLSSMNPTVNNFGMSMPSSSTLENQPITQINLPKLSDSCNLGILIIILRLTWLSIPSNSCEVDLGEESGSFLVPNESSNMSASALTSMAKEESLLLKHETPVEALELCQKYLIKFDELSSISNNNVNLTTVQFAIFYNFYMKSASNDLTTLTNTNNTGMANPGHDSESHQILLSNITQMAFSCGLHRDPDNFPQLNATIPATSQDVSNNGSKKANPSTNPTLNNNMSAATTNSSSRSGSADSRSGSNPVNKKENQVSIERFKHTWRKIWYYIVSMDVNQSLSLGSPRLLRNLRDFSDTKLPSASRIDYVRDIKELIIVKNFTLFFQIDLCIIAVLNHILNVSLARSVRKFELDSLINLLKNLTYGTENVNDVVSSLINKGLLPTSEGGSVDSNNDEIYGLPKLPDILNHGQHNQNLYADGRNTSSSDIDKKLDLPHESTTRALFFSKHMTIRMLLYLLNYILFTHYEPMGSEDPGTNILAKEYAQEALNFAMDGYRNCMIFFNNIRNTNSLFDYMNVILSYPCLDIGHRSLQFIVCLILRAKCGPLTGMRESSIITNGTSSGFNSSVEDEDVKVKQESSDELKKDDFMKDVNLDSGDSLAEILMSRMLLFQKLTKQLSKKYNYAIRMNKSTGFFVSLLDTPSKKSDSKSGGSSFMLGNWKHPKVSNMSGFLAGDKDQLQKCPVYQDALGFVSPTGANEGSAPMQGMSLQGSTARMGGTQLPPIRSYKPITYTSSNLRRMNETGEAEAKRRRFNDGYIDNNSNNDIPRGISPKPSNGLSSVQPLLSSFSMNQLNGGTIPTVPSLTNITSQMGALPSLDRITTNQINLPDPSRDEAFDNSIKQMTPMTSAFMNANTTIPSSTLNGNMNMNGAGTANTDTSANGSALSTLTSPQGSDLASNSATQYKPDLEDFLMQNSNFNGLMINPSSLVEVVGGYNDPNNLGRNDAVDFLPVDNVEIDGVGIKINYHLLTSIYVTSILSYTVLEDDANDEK

| Sequence | PBM E-score |
| --- | --- |
| CTCGGCCC | 0.336 |
| ATCCGATC | 0.326 |
| ACGATCGG | 0.258 |
| CGGACCGA | 0.423 |
| CGGTTTTA | 0.433 |
| CGGCGGTC | 0.244 |
| GGTCCGTA | 0.329 |
| CGGGAGAC | 0.216 |
| GCGATAAC | 0.322 |
| AGGCTATA | -0.157 |
| CATCCGGC | 0.342 |
| TCGAAAAA | 0.0162 |
| TATCCTGA | -0.0806 |
| ACCTGCCG | -0.0501 |
| GCTCTTCC | 0.0685 |
| ATGTACGA | 0.105 |
| AATCCGGG | 0.409 |
| ATTCCGGC | 0.37 |
| CGTGCACC | -0.0161 |
| TCACGGAA | 0.329 |
| AGCAACTA | -0.0755 |
| AGAGAACG | -0.258 |
| CAGCCCTA | -0.0376 |
| CGGGGTGA | 0.214 |
| GGACCGGA | 0.406 |

| Sequence | PBM E-score |
| --- | --- |
| CCCCGAAC | 0.291 |
| AGGGCCGG | 0.326 |
| GTGAGCAC | -0.232 |
| GCCGCTTA | 0.073 |
| AACCGGCG | 0.382 |
| ACCGATAT | 0.43 |
| CCAGGTTC | -0.153 |
| CCGAGCCG | 0.397 |
| ATACTCCC | 0.115 |
| CACCTGTA | -0.173 |
| ATTCCGAG | 0.397 |
| CCGGAGAG | 0.354 |
| ACCGAAAA | 0.26 |
| ACGGGGAC | 0.159 |
| ATTTCCCC | 0.181 |
| CCGTCCTA | -0.104 |
| CGCCCTCA | -0.149 |
| GCCGATCA | 0.263 |
| CGTCCGGC | 0.41 |
| ACCGGCAA | 0.272 |
| CCCGGATA | 0.325 |
| GCTGCTCA | -0.241 |
| AAACCAAG | -0.0855 |
| ATGTGCCA | -0.302 |
| GGGTCCGA | 0.38 |

| Sequence | PBM E-score |
| --- | --- |
| GATCCGGA | 0.395 |
| TGAATTAA | -0.0149 |
| AATCCGCA | 0.247 |
| CAAAGAGC | -0.176 |
| ACCGAACA | 0.265 |
| CCCCCGAG | 0.308 |
| ATCCGAAT | 0.403 |
| AGGGTATA | 0.254 |
| CATCTATC | -0.00973 |
| ATCCGGTC | 0.329 |
| ATATCGGC | 0.455 |
| AACCCCGA | 0.456 |
| CCGTTATC | 0.385 |
| AACAAAGC | -0.0164 |
| AGGGTCAC | -0.193 |
| GGTGTTAC | 0.0592 |
| AGATGGCT | -0.0974 |
| CCGAATAC | 0.365 |
| GAACCGTA | 0.0759 |
| ATTATCGG | 0.432 |
| GCCGTTAA | 0.346 |
| TCCTCCGA | 0.308 |
| GTATCGAA | -0.152 |
| AGCCGGGC | 0.173 |
| GACCGGTA | 0.243 |

| Sequence | PBM E-score |
| --- | --- |
| CGGATACC | 0.218 |
| CTATGAGA | -0.248 |
| CATGCAGC | -0.164 |
| CGCATGGC | 0.184 |
| ATTTCCGA | 0.432 |
| ACCTCCGT | 0.286 |
| ACCGACCG | 0.314 |
| ACCGATTA | 0.335 |
| TAGCACTA | -0.326 |
| CACCGGAA | 0.398 |
| GGTACCAA | 0.0294 |
| ACGGAAAG | 0.232 |
| CTTCTAGA | -0.156 |
| CAGCTATG | -0.287 |
| ATCTCCGC | 0.455 |
| AGCTTTTG | -0.167 |
| CCCCGACC | 0.238 |
| GTCCGCAC | 0.237 |
| CGAGTTGC | -0.053 |
| TAGCTTAA | -0.135 |
| CGGAGCAC | 0.196 |
| AGCGGAGG | 0.158 |
| TATCGGAA | 0.409 |
| ATCCGCCG | 0.375 |
| AACTTTTG | -0.0532 |

| Sequence | PBM E-score |
| --- | --- |
| CGGAGCAA | 0.394 |
| GGGTTTAA | 0.387 |
| AAAACCCG | 0.4 |
| CACCGGTA | 0.376 |
| ACGGTGGA | -0.062 |
| TAAGGTCA | -0.193 |
| CGGACGGA | 0.397 |
| CGGCCGAC | 0.415 |
| AACCCGGC | 0.333 |
| AAGGGTCG | 0.0795 |
| AATTCGAG | -0.267 |
| GTAGCCAC | -0.194 |
| GTCGATAA | -0.0382 |
| ACTCCGAC | 0.353 |
| ACGGGGAG | -0.0069 |
| CTATCGAA | -0.177 |
| CCCGCACC | 0.151 |
| AAACTCCG | 0.456 |
| CTTCGGCC | 0.309 |
| AGCCCCTG | -0.269 |
| AAGTTATT | 0.0401 |
| GCGTTGTA | -0.0982 |
| CGGTCGTC | 0.165 |
| CCCGATGA | 0.285 |
| AATTTACC | 0.0607 |

| Sequence | PBM E-score |
| --- | --- |
| TCCGGACA | 0.444 |
| CTATCGGC | 0.385 |
| AGTCCGTA | 0.269 |
| GCGCCCGA | 0.353 |
| CACCGGCA | 0.201 |
| CCGTCCGC | 0.231 |
| ATCCGACA | 0.305 |
| CGCTAGCG | 0.0545 |
| ATGCGGAA | 0.24 |
| ACGGAGAG | 0.284 |
| ACCCCGAG | 0.348 |
| GAGCCGGC | 0.339 |
| GTCCGCTA | 0.37 |
| CGCCCGAC | 0.366 |
| GGTTCCGA | 0.279 |
| TCCGATAA | 0.45 |
| TATATTGA | 0.0255 |
| GCGAAAAC | -0.0632 |
| GCTTGGGA | -0.149 |
| ACGAGCCG | 0.0797 |
| GTTTCTAA | 0.105 |
| TGCCGAAA | 0.303 |
| TACGATAA | 0.0399 |
| AAACGGAG | 0.258 |
| AGCCAAGA | -0.26 |

| Sequence | PBM E-score |
| --- | --- |
| AGTAGCCC | 0.0495 |
| ATCAGTGC | -0.212 |
| CCTATAGA | -0.198 |
| CGGAATTA | 0.481 |
| ACGACGGA | 0.199 |
| GTGGCGGA | 0.136 |
| AGACTTAA | -0.18 |
| AATAGATA | -0.00886 |
| ACCACAGC | -0.127 |
| ATACGGAA | 0.33 |
| ATACGTGC | 0.0178 |
| ATGTAGCG | -0.0634 |
| CGGTTGAG | 0.18 |
| CTGGACAA | -0.215 |
| AATCACAT | 0.0324 |
| AAACCCGT | 0.361 |
| CCGGTCCC | 0.323 |
| AGCCAGCA | -0.268 |
| GCGGTGGA | 0.0678 |
| CCCCGGGA | 0.348 |
| AAGAAGGA | -0.21 |
| CCGAAACC | 0.298 |
